Experimental data published in ChEMBL document CHEMBL3433997, “St. Jude Leishmania screening dataset” (2016).

Legend:
Format in all cases: functional
[1] = target: Solute carrier family 2, facilitated glucose transporter member 1 (Homo sapiens) (UniProt P11166); test: ST_JUDE_LEISH: Cytotoxicity at 2uM final concentration against transgenic Leishmania Mexicana promastigotes LmGLUT1 that are glucose transport deficient and complemented with the human glucose transporter GLUT1. Activity is measured by DNA content using SYBR green in vitro
[2] = target: Hexose transporter 1 (Plasmodium falciparum) (UniProt O97467); test: ST_JUDE_LEISH: Cytotoxicity at 2uM final concentration against transgenic Leishmania Mexicana promastigotes LmPfHT that are glucose transport deficient and complemented with the Plasmodium falciparum hexose transporter. Activity is measured by DNA content using SYBR green in vitro
[3] = target: Glucose transporter (Leishmania mexicana) (UniProt O61059); test: ST_JUDE_LEISH: Cytotoxicity at 2uM final concentration against transgenic Leishmania Mexicana promastigotes LmGT2 that are glucose transport deficient and complemented with the L. Mexicana glucose transporter 2. Activity is measured by DNA content using SYBR green in vitro

Sequence of Solute carrier family 2, facilitated glucose transporter member 1 (Homo sapiens) (P11166 whole entry): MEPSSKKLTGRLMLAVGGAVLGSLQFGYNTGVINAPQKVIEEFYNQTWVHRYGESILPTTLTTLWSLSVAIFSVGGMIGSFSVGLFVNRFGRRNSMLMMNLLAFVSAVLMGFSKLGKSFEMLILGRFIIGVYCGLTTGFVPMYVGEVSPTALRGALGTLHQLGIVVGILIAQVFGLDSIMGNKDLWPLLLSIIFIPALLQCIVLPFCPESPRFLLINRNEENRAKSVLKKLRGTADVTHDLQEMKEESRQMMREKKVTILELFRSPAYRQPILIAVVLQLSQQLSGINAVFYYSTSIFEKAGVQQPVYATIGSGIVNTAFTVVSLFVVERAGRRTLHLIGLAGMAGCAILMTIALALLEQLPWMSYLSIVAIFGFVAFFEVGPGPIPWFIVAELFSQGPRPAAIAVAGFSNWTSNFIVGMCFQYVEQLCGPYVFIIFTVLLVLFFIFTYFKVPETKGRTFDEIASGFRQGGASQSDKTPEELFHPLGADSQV

SMILES	inhibition [1]	inhibition [2]	inhibition [3]
CC1(CCc2ccccc2)N=C(N)N(Cc2ccccc2)C(=O)C1c1ccc(Cl)c(Cl)c1 (configuration not stated)	3.32%	2.08%	0.94%
COc1cc(OCCCN(C)Cc2ccc(OC)c(OC)c2)ccc1NC(=O)c1cccc2c(O)c3cccc(F)c3nc12	2.95%	2.52%	0.63%
CC(C)C(=O)NC(NC(=S)Nc1ccc(Br)cc1)C(Cl)(Cl)Cl (configuration not stated)	-2.18%	2.18%	-0.89%
COc1ccc2c(c1CNCCCCCCNCc1c(OC)ccc3c1CCCC3)CCCC2	11.1%	8.33%	7.55%
Cn1c(N)cc(-c2cccc(I)c2)c2c(=O)nc(N)nc1-2	4.12%	4.5%	2.89%
CCN(CC)CCN(Cc1ccc(-c2ccc(C(F)(F)F)cc2)cc1)C(=O)Cn1c(CCc2cccc(F)c2F)nc(=O)c2sccc21	0.1%	1.36%	-0.22%
CNc1ccc(CNCc2ccc(-c3ccc(-c4nc5cc(C(F)(F)F)ccc5[nH]4)s3)cc2)cc1	2.19%	0.49%	-0.01%
c1ccc2c(Nc3ccc(OCCOCCOc4ccc(Nc5c6ccccc6nc6ccccc56)cc4)cc3)c3ccccc3nc2c1	-2.9%	-1.87%	4.94%
FC(F)(F)c1ccc(CNC2CCN(CC3CCCCC3)CC2)cc1	7.89%	7.71%	8.5%
N=C(/N=C(/NCCCCCCN/C(=N\C(=N)Nc1ccc(Cl)cc1)N1CCOCC1)N1CCOCC1)Nc1ccc(Cl)cc1	10.5%	9.54%	9.37%
COc1cc2nc(N3CCN(C(=O)c4cccc(I)c4)CC3)nc(N)c2cc1OC	5.23%	3.9%	-0.04%
CCOC(=O)c1c(C)n(-c2ccccc2)c2ccc(OC(=O)c3ccc(S(=O)(=O)N(CC)CC)cc3)cc12	4.6%	5.12%	5.12%
CCCCNCc1ccc(-c2nc(CN(CCCn3ccnc3)C(=O)Nc3ccc(CC)cc3)cs2)cc1	7.74%	6.29%	6.91%
Cc1cc2c(NC(=O)NC3CCN(Cc4ccc(Cl)c(Cl)c4)CC3)cccc2cn1	0.94%	-0.05%	-3.37%
COc1ccc2ncc(F)c(CCN3C[C@H](CNCc4cc(C#N)c5c(c4)OCCO5)[C@H](O)C3)c2n1	7.97%	8.03%	1.91%
O=C(Nc1cccc(Cl)c1Cl)N[C@H]1CCN(CCCCCNC(=O)C2CC2c2ccc(Cl)c(Cl)c2)C1 (some centres not stated)	5.31%	4.52%	1.19%
COc1cc(C(=O)NCc2nn(CCN3CCC(N4CCCC4)CC3)cc2-c2ccc(Cl)c(Cl)c2)cc(OC)c1OC	-2.77%	3.08%	3.75%
O=C(N[C@H]1CCN(Cc2ccc(OCCN3CCNCC3)c(Br)c2)C1)c1ccc(Cl)c(Cl)c1	0.35%	0.16%	1.51%
CC(C)CN(c1nc(C(=O)NNC(=O)[C@H](CC2CC2)NC(=O)c2cc3cc(OCCN4CCCCC4)ccc3o2)cs1)C1CC1	-3.13%	0.58%	0.46%
CN(C)CCNC(=O)[C@H](CC1CCCCC1)NC(=O)c1ccc(O)c(-c2ccc(Cl)c(Cl)c2)c1	4%	2.85%	1.78%
O=C(/C=C/c1ccc(Cl)c(Cl)c1)N1CCC(NCc2c[nH]c3ccccc23)CC1	1.33%	1.05%	1.05%
CCCNCc1ccc(-c2ccc(CN(CCOC)C(=O)CCc3ccc(OC)cc3)cc2)nc1	0.6%	-1.02%	1.11%
O=C(Nc1ccc2c(c1)CCC2)c1cccc(CN2CCCN(Cc3cccc(O)c3)CC2)c1	1.77%	-2.6%	-0.46%

SMILES	inhibition [1]	inhibition [2]	inhibition [3]
COc1ccc(CNCc2ccsc2)cc1-c1ccc(OC)c(S(=O)(=O)NCCN2CCCC2)c1	1.22%	1.92%	-1.86%
O=C(NCCCCN1CCC(c2ccc(-c3ccco3)cc2)CC1)c1ccc(NC(=O)c2ccc(Cl)cc2)cc1	2.25%	2.49%	-0.22%
O=C(NC1CCN(CCN2CCC(c3c[nH]c4ccccc34)CC2)CC1)c1ccc(-c2ccc(C(F)(F)F)cc2)cc1	59%	19.8%	30.2%
O=C(Nc1ccc(C(=O)OCC2CCCN3CCCCC23)cc1)c1ccc(Cl)c(Cl)c1 (configuration not stated)	0.06%	-0.05%	0.18%
Cc1ccc(C2(CN3CCC(NC(=O)c4n[nH]cc4Cl)CC3)CCCCC2)cc1	-1.34%	0.31%	-0.37%
O=C(NCC1Cc2cc(Oc3ccccc3)ccc2O1)c1ccc([N+](=O)[O-])o1 (configuration not stated)	7.98%	10.4%	3.24%
CN(C)CCN(Cc1ccccc1-c1ccc(CNCCc2ccccc2)cc1)C(=O)NC1CCCCC1	3.67%	3.66%	0.85%
O=C(Nc1cccc(-c2nn3ccccc3c2-c2ccnc(Nc3ccc(C(=O)N4CCOCC4)cc3)n2)c1)c1c(F)cccc1F	23.1%	7.72%	2.78%
CN(C)c1ccc(CN2CCC(NC(=O)c3ccc(-c4ccccc4F)s3)CC2)cc1	-0.33%	-1.02%	-6.69%
CC(=O)c1ccc(-c2cccc3c(CC(=O)Nc4ccc5nccc(N6CCN(C)CC6)c5c4)cccc23)cc1	0.38%	1.03%	-1.81%
COc1ccc2[nH]ccc(=NN=Cc3ccc(N(C)C)cc3)c2c1	2.69%	3.94%	0.57%
CCc1ccc(NC(=O)c2cccc(CN3CCCN(Cc4ccc(OC)cc4)CC3)c2)cc1	1.52%	0.1%	0.16%
Cc1cc(=NN=Cc2ccccc2)c2cc(C(F)(F)F)ccc2[nH]1	8.02%	8.87%	6.17%
CCOC(=O)CCCCOc1c(OC)cc(Cc2cnc(N)nc2N)cc1OC	6.18%	6.88%	6.09%
Cc1cc(CNCC(CCNc2cc(=O)c3ccccc3[nH]2)NCc2cc(Br)cc(Br)c2)oc1C (configuration not stated)	4.51%	2.43%	3.29%
CC(C)COc1cc(C(=O)Nc2cnc3ccccc3c2)ccc1[N+](=O)[O-]	11.9%	10.8%	10.9%
Cc1ccc(N2CCc3c(-c4cc5cccnc5nc4C)cc(C)nc32)c(Cl)c1	4.06%	6.18%	3.42%
FC(F)(F)c1ccc2[nH]c(-c3cccc(-c4ccc(CNCC5CCCO5)cc4)c3)nc2c1 (configuration not stated)	11.3%	8.39%	6.46%
CN(C)CCNCc1ncsc1-c1ccc2c(Nc3ccc(F)cc3Cl)ccnc2c1	3.88%	4.3%	4.59%
C=C(F)c1sc(CNCCCNc2nc3ccccc3[nH]2)c(C)c1Br	57.5%	73.8%	68.7%
NC(=O)c1ccccc1OCC(=O)Nc1ccc(-c2cccc(-c3nc4cc(C(F)(F)F)ccc4[nH]3)c2)cc1	2.52%	-0.46%	3.74%
O=C(Nc1ccc(-c2cccc(-c3nc4ccccc4[nH]3)c2)cc1)Nc1ccc(Cl)c(Cl)c1	-0.46%	0.83%	0.9%
CC(C)(C)c1ccc(C(=O)NC2CCC(CCN3CCc4ccc(S(C)(=O)=O)cc4CC3)CC2)cc1C(F)(F)F (configuration not stated)	1.87%	2.06%	6.75%

SMILES	inhibition [1]	inhibition [2]	inhibition [3]
NCc1cccc(-c2ccc(CNC3CCN(Cc4ccccc4)CC3)cc2)c1	6.37%	2.02%	-1.34%
CNCCCn1c(N(C)C)nc2cc(-n3cnc4cc(-c5ccc(Cl)cc5)sc4c3=O)ccc21	3.3%	3.48%	3.76%
CCCc1cn2c3c(cc(C(=O)N[C@@H](Cc4ccccc4)[C@H](O)CNC4CCOCC4)cc13)N(C)S(=O)(=O)CC2	0.07%	1.26%	-0.3%
CCC(CO)NCC(O)Cn1c2ccc(Cl)cc2c2cc(Cl)ccc21 (configuration not stated)	4.65%	5.96%	2.18%
CCn1c(-c2nc(-c3ccc4c(c3)OCO4)cnc2N)nc2cnccc21	19.7%	12.4%	13.5%
CC(C)(CNC(=O)C1CCN(CCOc2ccc(F)c(F)c2)CC1)c1nc(-c2ccc(Cl)c(O)c2)c(-c2ccncc2)[nH]1	4.62%	4.16%	5.08%
C=CCc1cc(Br)ccc1OCCCOc1c(C)nc(N)nc1N	73.6%	76%	57%
Oc1ccc2c(c1NCC1CCCCC1)CCCC2	2.5%	2.89%	1.57%
COCCN(C)c1ccc(C(=O)Nc2ccccc2)cc1NS(=O)(=O)Cc1ccccc1	10.2%	8.35%	3.54%
Cc1cccc2nc(-c3ccc(-c4ccc(CNCCNC(=O)c5ccnn5C)cc4)s3)[nH]c12	9.45%	9.43%	8.36%
COc1ccc(O)c(C(=O)NCCc2ccc(OC)c(-c3ccc(C(C)(C)C)cc3)c2)c1	4.08%	5.01%	4.69%
CN1CCN(c2ccnc3ccc(NC(=O)Nc4ccc(Cl)cc4)cc23)CC1	-1.11%	-0.83%	-1.7%
CCCCc1cc(NCc2ccncc2)nc(Nc2ccc(C)cc2)n1	15.4%	5.93%	2.33%
CCN(C(=O)c1ccc(NC(=O)c2cccs2)cc1)c1nc2c(C)cccc2s1	1.43%	4.28%	2.9%
CC[C@H]1CN(Cc2ccco2)CC[C@H]1CCCc1ccnc2ccc(O)cc12	4.7%	4.86%	4.42%
CCCN1CCC(NCc2cn(C)nc2-c2ccc(Oc3ccccc3)cc2)CC1	10.8%	11%	11.5%
OCC1CCN(Cc2cccc(-c3ccc(-c4nc5cc(C(F)(F)F)ccc5[nH]4)s3)c2)CC1	4.2%	4.88%	3.14%
CC(C)CCN1CCC(Oc2ccc(NC(=O)c3cccs3)cc2Cl)CC1	0.82%	4.49%	3.68%
O=C(Nc1cc(F)cc(F)c1)NC1CCN(CCCCCNC(=O)C2CC2c2ccc(Cl)c(Cl)c2)CC1 (configuration not stated)	0.3%	-0.08%	-2.77%
CCC[C@@H]([C@@H](CC1CCCCC1)C(=O)N[C@H](C(=O)Nc1ccccn1)[C@H](C)CC)N(O)C=O	3.49%	3.35%	2.88%
CNC(=O)C1Cc2c([nH]c3ccc(Cl)cc23)C2(CCN(CCc3ccccc3)CC2)N1 (configuration not stated)	3.32%	0.71%	-2.87%
CO/C(=C\C=C\c1cc2cc(Cl)c(Cl)cc2[nH]1)C(=O)NCCCN1CCN(C2CCCCC2)CC1	8.66%	5.7%	2.31%
CCN(CC)CCCN(C(=O)Nc1ccc(C#N)cc1)c1nc(-c2ccc(F)cc2)cs1	-0.54%	2.42%	-0.41%
